697 NFkB inh: inhibitors of the PMA/ionomycin-induced NF-kB reporter in 697 B cells; inhibition, % at 4 µM; 697 B-cell NF-kB luciferase reporter, 16 h; actives 0.33% (n = 330,000); in the data active = inhibition above about 35%
Jurkat NFkB inh: lowers PMA/ionomycin-induced NF-kB signal in Jurkat cells. actives 0.53% (n = 330,000). PMA/ionomycin-induced NF-kB luciferase reporter, luminescence. inhibition, % at 4 µM; in the data active = inhibition above about 50%
Gli-Sufu antag: blocks Gli-Sufu signaling in a luciferase reporter; Sufu-KO-LIGHT fibroblasts, Gli luciferase reporter luminescence; inhibition, % at 5 µM; actives 0.74% (n = 340,000); AID 588413;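 active = inhibition above about 55%, limit read from the data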;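 note: 0% = DMSO-treated cells and 100% = wells with medium but no cells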
COUP-TFII inh: blocks human COUP-TFII nuclear receptor; P24468; HEK293T NGFI-A luciferase reporter, luminescence; inhibition, % at 8.6 µM; actives 0.7% (n = 370,000); AID 686940;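 active = inhibition above a per-plate cutoff, mean inhibition of test wells between control levels plus 3 SD, cut at about 38% in these data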;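 note: cells cotransfected with COUP-TFII expression vector driving the NGFI-A reporter; 0% = median of COUP-TF2 test wells and 100% = reporter-only cells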
Target sequence (P24468 whole entry, looked up): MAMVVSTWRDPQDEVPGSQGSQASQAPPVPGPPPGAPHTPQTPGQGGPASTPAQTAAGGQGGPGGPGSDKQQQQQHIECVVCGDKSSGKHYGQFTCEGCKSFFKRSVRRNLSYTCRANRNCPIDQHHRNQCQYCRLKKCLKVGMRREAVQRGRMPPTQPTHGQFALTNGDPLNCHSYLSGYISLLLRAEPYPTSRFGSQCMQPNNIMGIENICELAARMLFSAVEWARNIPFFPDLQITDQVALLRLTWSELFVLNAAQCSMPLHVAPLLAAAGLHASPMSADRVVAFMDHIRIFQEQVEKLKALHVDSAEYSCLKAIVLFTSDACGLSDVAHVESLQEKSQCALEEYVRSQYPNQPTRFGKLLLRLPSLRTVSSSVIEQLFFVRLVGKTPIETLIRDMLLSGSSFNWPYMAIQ
GalR3 antag: blocks the human galanin receptor 3. inhibition, % at 3 µM. HEK293 GalR3-CNG cAMP membrane potential fluorescence; galR3 body fused to GalR1 C-terminus. O60755. actives 0.44% (n = 360,000);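 active = inhibition above the screen-wide average plus 3 SD, cut at about 13% in these data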;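 note: forskolin and galanin both at EC90 stimulate the cells; cAMP rise reported by CNG channel membrane potential dye signal; 0% = forskolin plus galanin with DMSO and 100% = forskolin alone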
Target sequence (O60755 1-299 limits assumed): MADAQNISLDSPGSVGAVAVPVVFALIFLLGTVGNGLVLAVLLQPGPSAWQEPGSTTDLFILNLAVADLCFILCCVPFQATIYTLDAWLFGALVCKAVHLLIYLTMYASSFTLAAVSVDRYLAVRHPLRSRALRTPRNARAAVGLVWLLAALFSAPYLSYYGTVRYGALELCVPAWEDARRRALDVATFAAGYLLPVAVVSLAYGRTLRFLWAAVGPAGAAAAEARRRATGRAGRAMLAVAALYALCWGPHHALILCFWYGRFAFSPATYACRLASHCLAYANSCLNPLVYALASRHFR
Jurkat NFkB conf: inhibitors of the PMA/ionomycin-induced NF-kB reporter in Jurkat cells, retest. inhibition, % at 4 µM. Jurkat NF-kB luciferase, 16 h. actives 27% (n = 2,700). shares compounds with Jurkat NFkB inh;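 active = inhibition reaching about 45% at 4 µM in either replicate, limit read from the data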;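 note: plate controls were PMA/ionomycin stimulated DMSO wells for no effect and unstimulated DMSO wells for full effect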
Numbers without * were called inactive; x = no result given. Sampled rows, rich in hits. Any-hit rate of the full collection: about 2%.

SMILES | 697 NFkB inh | Jurkat NFkB inh | Gli-Sufu antag | COUP-TFII inh | GalR3 antag | Jurkat NFkB conf
Cn1c(=O)c2cc(S(=O)(=O)N3CCN(CCO)CC3)ccc2n(C)c1=O | x | x | x | 6.1 | x | x
Cc1ccccc1CNC(=O)C1CCCN(c2ncccn2)C1 (stereo not given) | x | x | x | -21.7 | x | x
O=C(c1cccc(C(F)(F)F)c1)N1CC[C@H]2[C@H](CCCN2Cc2ccccc2)C1 | x | x | x | -19.0 | x | x
CN(C)[C@@H]1CCN(c2ccc3c(c2)O[C@H]2CCN(C2)S3(=O)=O)C1 | x | x | x | -8.8 | x | x
COc1ccc(CC(=O)NC(=S)Nc2ccc(S(N)(=O)=O)cc2)cc1 | 5.2 | 1.3 | -0.3 | 2.5 | 1.3 | x
C=CCCC(=O)Nc1nc(C)c(-c2csc(Nc3ccccc3OC)n2)s1 | -36.5 | 53.0* | -6.7 | -7.3 | -4.4 | 16.1
Cc1nn(-c2ccccc2)c(C)c1/C=N/NC(=O)c1cc(-c2ccc(Cl)s2)[nH]n1 | -2.6 | 71.7* | 10.4 | -17.7 | 1.7 | 33.5
Cc1cccnc1NC(=O)c1ccc(Cl)c(S(=O)(=O)N2CCCC2)c1 | 8.5 | 9.1 | -11.1 | 11.2 | -2.3 | x
O=C1CCCc2nc3c(cc21)C(O)Oc1c-3ccc2ccccc12 (stereo not given) | -207.7 | -156.0 | -77.4 | -9.8 | -6.7 | -66.2
CN(C)c1ccc(/C=C/c2ccc3ccccc3n2)cc1 | x | x | 28.3 | x | x | x
C[C@@H]1CN([C@@H](C)CO)C(=O)c2cccc(NC(=O)Nc3cccc4ccccc34)c2O[C@H]1CN(C)S(=O)(=O)c1ccc2c(c1)OCCO2 | x | x | x | 0.4 | x | x
Clc1ccc([C@H]2OC[C@@]3(CNCC4CC4)CS[C@H](c4ccc(Cl)cc4)N23)cc1 | x | x | x | 7.2 | x | x
COCCC(=O)Nc1ccc2c(c1)CN(C(=O)CSC)CC2 | 24.8 | -5.9 | 1.6 | -15.9 | 3.8 | x
CSc1nc(N(C)NC(=O)c2ccc(F)cc2)c2ccccc2n1 | -1.2 | 50.5* | -0.8 | -5.3 | 0.6 | 33.3
CN(C)c1ccc(/C=N\Nc2ccccn2)cc1 | -193.1 | -185.5 | -91.7 | -58.2 | -9.2 | -59.8
CN(C)c1cccc(NC2=CC(=[N+]3CCOCC3)CC(C)(C)C2)c1 | -6.7 | 8.2 | 12.1 | 11.5 | -3.5 | x
CSc1ccc(COC(=O)c2cc([N+](=O)[O-])ccc2N2CCOCC2)cc1 | -84.8 | 81.1* | 41.8 | -49.8 | -4.9 | 66.3*
CC(C)N(Cc1cn(Cc2ccccc2)nn1)S(=O)(=O)c1ccccc1Br | x | x | x | 4.0 | x | x
CCCCn1cnc2c(sc3nc4c(cc32)CSC(C)(C)C4)c1=O | -129.5 | -150.1 | -9.5 | -14.9 | 5.1 | -78.0
CCOC(=O)C1=C(c2ccccc2)O/C(=C(/C#N)C(F)(F)F)S1 | -229.7 | 74.7* | x | x | x | 54.0*
COc1cc(/C=C2/CCCC(C(=O)C(F)(F)F)=C2O)ccc1O | -16.3 | 4.7 | 3.3 | 19.9 | -6.4 | x
Cc1ccc(CNC(=O)Cc2ccc(-n3cccc3)cc2)cc1 | -41.7 | 52.7* | 8.3 | -0.7 | -3.6 | 3.8
COc1ccc(OC)c(COC(=O)c2cc([N+](=O)[O-])ccc2N2CCOCC2)c1 | -37.6 | 52.1* | -18.5 | -11.0 | -4.1 | 30.2
N#CCCCc1cn(-c2ccc(-c3noc4c3C(=O)N(CC(=O)N3CCOCC3)CC4)cc2)nn1 | x | x | x | -0.2 | x | x
CCCC[C@H]1C2CC(OC(=O)Nc3cccc(C#N)c3)C(C2)[C@H]2CCCCN21 (stereo not given in full) | x | x | x | 8.8 | x | x
SMILES | 697 NFkB inh | Jurkat NFkB inh | Gli-Sufu antag | COUP-TFII inh | GalR3 antag | Jurkat NFkB conf
Cc1cc(C(=O)Nc2ccc3c(c2)OCCO3)ccc1[N+](=O)[O-] | -71.8 | -159.8 | -101.4 | -42.0 | -8.1 | -82.2
O=C1CC(c2cccc(Br)c2)c2cc3c(cc2N1)CCC3 (stereo not given) | -71.9 | 54.0* | 10.3 | 5.9 | -9.0 | 45.1
COc1ccc(C2=Nn3c(nnc3-c3ccccn3)SC2)cc1 | -27.1 | 5.5 | 22.0 | 6.8 | -6.2 | x
Cc1cccc(-n2ncc3c(N4CC(C)CC(C)C4)ncnc32)c1 (stereo not given) | -198.7 | -166.4 | -106.1 | -31.6 | 1.7 | -106.7
O=Cc1cc2ccccc2nc1SCc1ccc(Cl)c(Cl)c1 | -6.5 | 56.9* | 35.5 | -11.2 | 4.1 | 44.1
COc1ccc(C)cc1-n1nnnc1SCc1csc(C)n1 | -9.4 | -7.8 | 1.9 | -1.1 | -3.2 | x
CCN(CC)C(=O)CC[C@@H]1CC[C@]2(CCCN(C(=O)C3CCCCC3)C2)O1 | x | x | x | -2.4 | x | x
O=C(CSc1nnc(COc2ccccc2)n1Cc1ccco1)Nc1ccc2c(c1)OCO2 | x | x | x | 2.2 | x | x
COc1ccc(C(=O)c2ccc(OC)c(N)c2)cc1N | -56.3 | 53.0* | -30.6 | -50.3 | -7.1 | 33.1
C=CCNc1nc(-c2ccc(Cl)cc2)cs1 | -150.8 | -156.6 | 5.6 | -34.3 | -3.2 | -27.2
c1ccc2[nH]c(-c3cscn3)nc2c1 | x | x | -37.9 | -25.7 | x | x
COc1ccc(N=C2S/C(=C\c3ccc(Cl)c([N+](=O)[O-])c3)C(=O)N2CCN(C)C)cc1 | 3.6 | 50.8* | -1.2 | -1.7 | -10.2 | 12.2
O=C(NC1CCCCN(Cc2cccc(Cl)c2)C1=O)c1ccc(F)cc1 (stereo not given) | x | x | x | -6.3 | x | x
COc1ccccc1CCNC(=O)C(C)n1nc(C)c2c(C)n(-c3ccccc3)nc2c1=O (stereo not given) | -13.8 | 8.9 | -6.0 | 2.0 | -10.6 | x
N#CC1=C(N)Oc2c(ccc3cccnc23)C1c1ccccc1 (stereo not given) | -5.2 | 65.6* | -5.8 | 7.0 | -9.0 | 32.4
O=S1(=O)c2ccc(Br)cc2OC[C@H](Cc2ccccc2)N1Cc1cn(CCC2OCCCO2)nn1 | x | x | x | 2.0 | x | x
COc1ccc(-c2nc3ccccc3n2Cc2ccc(C)cc2)cc1 | -12.7 | -43.9 | 11.9 | 2.8 | -5.0 | x
COC(=O)[C@]12C[C@H](CC(=O)NCCCCc3ccccc3)C(=O)N(Cc3cccc4ccccc34)C1=C[C@H](C(C)(C)C)O[C@@H]2C | x | x | x | 3.4 | x | x
COc1ccc(-n2c(C)cc(C3=NNC(=NC4CC4)SC3)c2C)cc1 | x | x | x | 1.2 | -5.8 | x
Cc1cccc(OCCNC(=O)c2ccc(Cl)c(S(=O)(=O)NCc3cccnc3)c2)c1 | -27.6 | 66.2* | x | -1.9 | 6.6 | 39.6
CCNC(=O)N(C)[C@H]1C[C@H]2c3[nH]c4c(-c5cccc(C)c5)cccc4c3CCN2C(=O)[C@H]1[C@H](C)O | x | x | x | 15.6 | x | x
Cc1cc(NC(=O)CSc2nnc3c(C)cc4c(C)ccc(C)c4n23)no1 | -34.3 | 59.1* | 12.5 | 4.8 | 0.0 | 20.1
Cc1cccc(-c2noc(-c3ccc4c(c3)OCO4)n2)c1 | -200.2 | -187.3 | -77.6 | -45.5 | -6.9 | -98.7
Cc1nn(-c2nc3ccccc3s2)c(N)c1-c1ccccc1 | -232.1 | -165.4 | -91.4 | -47.6 | 3.0 | -118.2
CCc1ccc(S(=O)(=O)/N=C2\C=C(Nc3ccc(O)cc3)C(=O)c3ccccc32)cc1 | -8.5 | 53.6* | 88.5* | x | x | 52.1*
COc1ccc(-c2cc3ccccc3cn2)cc1 | -215.7 | -179.4 | -113.4 | -41.2 | 2.7 | -95.2
CCCC(=O)Nc1ccc(C(=O)NNC(=O)c2cccc([N+](=O)[O-])c2)cc1 | 27.3 | 8.0 | -14.1 | 9.8 | -5.8 | x
O=C(N/N=C/c1ccccc1)c1[nH]c2ccc(Br)cc2c1-c1ccccc1 | 34.4 | 57.8* | 45.7 | -41.9 | 1.8 | 8.3
